# Compound activity deposited in PubChem BioAssay by National Center for Advancing Translational Sciences (NCATS).
# Hits are enriched below; roughly 19% of the tested compounds scored in any of these assays.
# TDP1 cell CPT: growth inhibition of DT40 Tdp1-/-;hTDP1 cells with camptothecin (screen for TDP1 inhibitors) | AID 686979 | Potency, µM (doses to about 46.2 µM), for inactives: at the highest dose activity change, negative = growth inhibition, most hits filed as inhibitors | chicken DT40 Tdp1-/-;hTDP1 cells + 20 nM CPT, ATP luminescence, 48 h | hit rate 12% among 420,000; note: potency is the fitted concentration of half-maximal effect; nearly all actives have a fitted effect of over 55% in size
#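 Cell growth measured by CellTiter-Glo luminescence after a minimum 48 h, 37 C compound exposure with 20 nM CPT in Tdp1-knockout DT40 cells stably expressing hTDP1, seeded 400/well; qHTS titration format.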
# ELG1 repair inh: inhibitors of ELG1-dependent DNA repair in HEK293T cells; hit rate 2.3% among 330,000; AID 504467; Potency, µM (top dose mostly 46.1 µM), for inactives: top-dose activity change, negative = inhibition, usual class: inhibitors; HEK293T ELG1-luciferase reporter, luminescence, 16 h; DNA damage induced by 5-fluorouridine; note: potency is the fitted concentration of half-maximal effect; nearly all actives have a fitted effect of over 55% in size
#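 HEK293T cells expressing luciferase-tagged ELG1 (2,000/well) received 5-Fluorouridine plus compound or DMSO for 16 hr at 37 °C. Luciferase was read by ONE-Glo luminescence after 30 min at room temperature.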
# TDP1 block: inhibitors of human tyrosyl-DNA phosphodiesterase TDP1; Q9NUW8; recombinant TDP1, AlphaScreen DNA substrate cleavage; Potency, µM (doses to about 130 µM), without a hit: top-dose activity change, negative = inhibition, hits mostly inhibitors; hit rate 0.28% among 350,000; note: potency is the fitted concentration of half-maximal effect; nearly all actives have a fitted effect of over 40% in size
# Target sequence (Q9NUW8 whole entry, looked up): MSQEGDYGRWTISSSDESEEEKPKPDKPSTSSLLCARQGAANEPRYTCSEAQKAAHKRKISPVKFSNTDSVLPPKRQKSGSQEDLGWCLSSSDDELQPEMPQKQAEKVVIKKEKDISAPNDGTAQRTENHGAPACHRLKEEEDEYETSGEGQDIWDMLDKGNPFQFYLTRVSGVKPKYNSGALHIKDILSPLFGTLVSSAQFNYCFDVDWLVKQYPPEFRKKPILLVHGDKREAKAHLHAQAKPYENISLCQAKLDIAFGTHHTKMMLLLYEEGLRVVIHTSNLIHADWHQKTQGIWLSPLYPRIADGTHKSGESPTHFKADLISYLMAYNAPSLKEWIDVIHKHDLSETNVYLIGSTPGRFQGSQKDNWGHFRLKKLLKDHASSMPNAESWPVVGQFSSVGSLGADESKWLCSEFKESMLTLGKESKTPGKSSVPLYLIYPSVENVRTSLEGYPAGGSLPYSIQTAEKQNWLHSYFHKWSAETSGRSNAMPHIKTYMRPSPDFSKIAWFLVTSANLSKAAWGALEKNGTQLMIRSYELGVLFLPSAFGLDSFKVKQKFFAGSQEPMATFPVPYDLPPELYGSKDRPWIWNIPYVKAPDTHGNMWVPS
#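 Steps: enzyme plus compound, 15 min RT; add biotin/phosphotyrosine-FITC oligonucleotide (15 nM final), react 5 min; add donor/acceptor beads (10 ug/ml final), 10 min; read AlphaScreen. Tdp1 at 1 nM final.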
# Giardia kill: kills Giardia lamblia. activity change, % at 7.66 µM, hits read low. Giardia lamblia trophozoite viability. hit rate 0.15% among 340,000; in the data active = activity change below about -80%; inconclusive = between about -30% and that limit;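 note: parasites exposed to compound for two days anaerobically before the ATP read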
#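 Luminescence from cellular ATP indicates surviving trophozoites (100 cells/well) following 48 hrs anaerobic compound treatment at 37 deg C; signal develops 15-30 min at room temperature.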
# IL-1B inflam inh: blocks inflammasome-driven IL-1 beta release. AID 743279. hit rate 4.7% among 360,000. activity change, % at 57.5 µM. THP-1 LPS/ATP IL-1B secretion, AlphaLISA, 16 h; active compounds read low; in the data active = activity change below about -50%; inconclusive = mostly about -30% to -49%
#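 Secreted IL-1B measured by AlphaLISA bead assay after 16 h compound exposure of THP-1 cells; compounds (final up to 57.5 uM) added 1 h before LPS (250 ng/mL) and ATP (1.25 mM) stimulation; lower signal means less secretion.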
# DT40 TDP1 no CPT: qHTS for Inhibitors of human tyrosyl-DNA phosphodiesterase 1 (TDP1): qHTS in cells in absence of CPT | hit rate 15% among 420,000 | DT40 Tdp1-/- hTDP1 cells, no CPT, ATP luminescence, 48 h | Potency, µM (top dose mostly 46.2 µM), for the others: top-dose activity change, negative = growth inhibition, hits mostly inhibitors; note: potency is the fitted concentration of half-maximal effect; nearly all actives have a fitted effect of over 55% in size
#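 Seeded 400 DT40-hTDP1 cells/well (vehicle DMSO, no 20 nM CPT); pinned compounds; ≥48 hr at 37 °C; CellTiter-Glo luminescence as viability measure.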
# * hit, by the source's call; u = inconclusive; x = not tested or not shown; [ ] = remark or other dose. Unless noted, calls come from the whole dose curve; as a rule, active = well fitted curve in the direction sought with a large enough effect; inconclusive = small, poorly fitted or top-dose-only effect, or another doubt; inactive = no such curve, though single readings can be large; an effect the other way counts as inactive or inconclusive. % is set by controls: 0 for no effect and ±100 for the full control effect.
SMILES,TDP1 cell CPT,ELG1 repair inh,TDP1 block,Giardia kill,IL-1B inflam inh,DT40 TDP1 no CPT
O=C(N/N=C/c1cc(Br)cc(Cl)c1O)c1ccc2c(c1)OCO2,0.82µM*,x,x,6,74,1µM*
O=C(C1CCCN(S(=O)(=O)c2cccc3cccnc23)C1)N1CCN(c2ccc(F)cc2)CC1 (stereo not given),23µM*,u,4%,-3,7,u
COc1c2ccoc2c(OC(C)=O)c2oc(C)cc(=O)c12,-22%,-1%,x,-16,-51*,u
O=C(NC1CC1)C1=C[C@H](c2ccc(Br)cc2)C[C@H](OCc2ccc(CO)cc2)O1,23µM*,-7%,0%,-20,-26,15µM*
CC(C)OCCCNc1ncnc2c1[nH]c1ccccc12,8.9µM*,9.2µM*,1%,3,-93*,14µM*
Cc1ccc(Nc2nnc(SCc3cc(=O)n4ccsc4n3)s2)c(C)c1,-28%,-10%,1%,7,-10,u
O=C(CCN1C(=O)C2CC=CCC2C1=O)Nc1nc(-c2ccc(F)c(F)c2)cs1 (stereo not given),13µM*,u,1%,-13,-1,-19%
COC(=O)c1cn[nH]c1NC(=S)Nc1ccc(Cl)c(Cl)c1,u,u,2%,-5,19,25µM*
Cc1ccc2[nH]c(=O)c(CN(Cc3cccs3)Cc3nnnn3CC3CCCO3)cc2c1 (stereo not given),u,-21%,2%,21,u,18µM*
Cn1c(=O)oc2cc(S(=O)(=O)N3CCC(C(=O)N4CCN(c5ccc(Cl)cc5)CC4)CC3)ccc21,2.1µM*,x,12%,x,x,2.3µM*
NCc1csc(Nc2ncccn2)n1,-27%,x,x,x,7,u
CC(=O)c1cccc(NC(=O)c2ccc(Cl)c(S(=O)(=O)N3CCOCC3)c2)c1,u,x,2%[2.28 µM],x,x,0.46µM*
COc1ccc2nc(N=Nc3ccc(O)c4ccccc34)sc2c1,1.3µM*,u,3%,4,0,1.3µM*
CCCCC[C@H]1CN(CCc2ccccc2)C(=O)[C@@H]1CC(=O)NCc1ccc(OC)cc1,u,-2%,x,7,-78*,18µM*
Cc1ccc(NC(=S)N(CCCN2CCCC2)Cc2cccn2Cc2ccc(Cl)cc2)cc1Cl,u,-1%,8%,12,-53*,6.5µM*
Cc1cc(F)ccc1NC(=O)CCS(=O)(=O)c1cccc2nsnc12,-22%,x,9%,x,x,6%
COCC1CCCN(Cc2ccc3c(c2)CN(C(=O)c2cccnc2OC)CCO3)C1 (stereo not given),11%[9.04 µM],x,x,x,x,-1%
Cc1ccccc1CN1[C@@H](Cc2ccccc2)COCCS1(=O)=O,u,x,x,-14,-14,u
CN(C(=O)c1cccc(NC(=O)Cc2ccc(NC(=O)C3CCCN(C(=O)C4CCC4)C3)cc2)c1)C1CCC1 (stereo not given),-5%,x,x,-25,9,-8%
O=C(NCCCN1CCCC1)Nc1ccccc1[N+](=O)[O-],-10%,-1%,x,3,4,-2%
Cc1nn(C)c(C)c1S(=O)(=O)N1CCCC(C(=O)N2CCN(c3ccccc3)CC2)C1 (stereo not given),16µM*,-16%,7%,2,16,23µM*
CCn1c(C)nc2cc(C(=O)N/N=C/c3cccc(OC)c3O)ccc21,u,u,4%,5,166,u
Cc1cc2cc3c(cc2nc1SCC(=O)Nc1ccccc1)CCC3,15µM*,-3%,4%,-6,34,13µM*
CCOC(=O)c1c(NC(=O)Cc2cccs2)sc(C(=O)NC2CCCC2)c1C,1%,1%,3%,14,8,-20%
O=C(NC1CCN(Cc2ccccc2)CC1)c1ccc(I)cc1,-22%,x,-5%,x,x,-12%
SMILES,TDP1 cell CPT,ELG1 repair inh,TDP1 block,Giardia kill,IL-1B inflam inh,DT40 TDP1 no CPT
COCCCNC(=O)c1cn(C)c(=O)c2cc(OC)c(OC)cc12,13%,0%,4%,-5,10,-4%
Cc1ccc(NC(=S)Nc2ccc3nc(-c4ccccn4)c(-c4ccccn4)nc3c2)cc1C,26µM*,-12%,6%,-19,-9,u
CCCN1CCN(CCCNC(=O)C2CCCN(c3nc4ccc(OCC)cc4s3)C2)CC1 (stereo not given),-8%,5%,9%,4,9,-1%
O=C(NCCN1C(=O)S/C(=C\c2ccc(Cl)c([N+](=O)[O-])c2)C1=O)C1=COCCO1,21µM*,u,2%[0.505 µM],2,-103*,8.2µM*
COc1ccc2c(c1OC)C(=O)OC2Nc1nc(-c2ccc(-c3ccccc3)cc2)cs1 (stereo not given),-23%,u,2%,-23,15,-23%
COc1cc(C(C)=O)ccc1OCC(=O)N1CCC(Cc2ccccc2)CC1,u,x,x,x,-10,u
Cc1ccc(NS(=O)(=O)c2ccc(C(=O)N3CC(C)CC(C)C3)cc2)cc1 (stereo not given),21µM*,-6%,0%,4,21,16µM*
COc1cccc(OCc2cc(/C=N/Nc3ccc(C(=O)O)cc3)ccc2OC)c1,21µM*,u,3%,-16,19,21µM*
O=C(NCCCn1ccnc1)c1sc2cccc(F)c2c1Cl,-23%,4%,8%,-8,-12,u
COCCn1c(SCC(=O)NC(=O)NC2CCCCC2)nc2ccccc2c1=O,u,u,1%,6,-5,15µM*
Cc1ccc(CSCC(=O)N2CCN(c3cc(Cl)ccc3C)CC2)cc1,u,x,-5%,x,x,u
CCc1c(C)sc(NC(=O)Cc2ccccc2OC)c1C(=O)N1CCOCC1,-4%,10%,1%,19,-5,5%
CCCCn1c(SCc2ccc(Cl)cc2)nc2c1c(=O)[nH]c(=O)n2C,13µM*,u,2%,-3,1,13µM*
C[C@@H]1C/C=C/C=C/C=C/C=C/[C@H](O[C@@H]2O[C@H](C)[C@@H](O)[C@H](N)[C@@H]2O)C[C@@H]2O[C@](O)(C[C@@H](O)C[C@H]3O[C@@H]3/C=C/C(=O)O1)C[C@H](O)[C@H]2C(=O)O,1%,x,x,x,x,-1%
Cc1ccc(N(Cc2ccccc2)C(=O)c2cccc(S(=O)(=O)N3CC(C)OC(C)C3)c2)cc1 (stereo not given),21µM*,-11%,0%[0.505 µM],u,-29,16µM*
Cc1cccc(NC(=O)/C(C#N)=C/c2ccc[nH]2)c1C,12µM*,u,2%,1,15,u
Cc1ccc(S(=O)(=O)N2c3cc(C)ccc3OCC2C(C)(C)C)cc1 (stereo not given),u,-6%,-1%,-13,6,u
COc1cc(N2C(=O)C=CC2=O)ccc1N1C(=O)C=CC1=O,0.73µM*,x,x,11,-99*,0.92µM*
